Data on seven molecules can be found in PubChem BioAssay (NCI).

Some test systems named below: DU-145 prostate; K-562 leukemia; MALME-3M melanoma; MDA-MB-231 breast; RXF 393 renal; SF-268 CNS; SF-295 CNS; SF-539 CNS; UACC-257 melanoma; M14 melanoma; HCT-15 colon; HT29 colon; SNB-75 CNS; SNB-19 CNS; U251 CNS; PC-3 prostate; SK-MEL-5 melanoma; UACC-62 melanoma; LOX IMVI melanoma; SK-MEL-28 melanoma.
What all share (experiment): NCI-60 one-dose screen, 48 h (100 = growth as untreated, 0 = no growth, -100 = all killed)
Conditions in all cases: 10 µM unless noted

About 83,000 compounds went through this panel and 20% of them were active in at least one assay; those are over-represented in the sample as a whole.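 Negative percent growth values reflect cell death: -40 means 40% of the cells present at the start died, and -100 means all died.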 A number with no mark means an inactive call. Activity calls are given as the source filed them. How the source made its calls: active means growth percent below 10; inactive means the rest.

With `COc1cc2oc(-c3cccc(NC(=O)c4cccc(Br)c4)c3)cc(=O)c2c(OC)c1OC`, the growth with DU-145 prostate was 54.4%; with K-562 leukemia, 25.8%; with MALME-3M melanoma, 53%; in the assay with MDA-MB-231 breast, 63.5%; in the assay on RXF 393 renal, 54.9%; in the assay on SF-268 CNS, 59.7%. Also, the growth is 40.9% with SF-295 CNS; 69% with SF-539 CNS; 83.8% with UACC-257 melanoma; 59% with M14 melanoma; 31.3% in the assay on HCT-15 colon; 34.7% with HT29 colon. For the same molecule, the growth in the assay with SNB-75 CNS is 62.6%; in the assay on SNB-19 CNS, 75.2%; in the assay on U251 CNS it was 53.9%; in the assay on PC-3 prostate it was 34.6%; in the assay on SK-MEL-5 melanoma, 48.6%; with UACC-62 melanoma, 57.1%. For the same molecule, the growth was 39.6% with LOX IMVI melanoma and 71.1% with SK-MEL-28 melanoma.
Regarding `C1=C(N2CCCC2)CCC1`, the growth with DU-145 prostate is 108%; with K-562 leukemia, 120%; in the assay with MALME-3M melanoma it was 100%; in the assay with MDA-MB-231 breast, 98.8%; with RXF 393 renal, 93.1%; with SF-268 CNS, 107%. The growth in the assay with SF-295 CNS is 104%; in the assay on SF-539 CNS it was 87.4%; in the assay on UACC-257 melanoma it was 89.8%; with M14 melanoma, 96.2%; in the assay on HCT-15 colon, 104%; with HT29 colon, 103%. Moreover, the growth in the assay on SNB-75 CNS is 93.2%; in the assay with SNB-19 CNS, 111%; with U251 CNS, 99.4%; with PC-3 prostate it was 77.8%; in the assay on SK-MEL-5 melanoma, 95.5%; with UACC-62 melanoma, 103%. The growth in the assay on LOX IMVI melanoma was 97.4%; in the assay on SK-MEL-28 melanoma it was 110%.
Take `C=C(C)[C@@H]1CC[C@]2(C(=O)O)CC[C@]3(C)[C@H](CC[C@@H]4[C@@]5(C)C[C@@H](Cc6cn(CCO[C@@H]7O[C@H](COC(C)=O)[C@H](OC(C)=O)[C@H](OC(C)=O)[C@H]7OC(C)=O)nn6)[C@H](O)C(C)(C)[C@@H]5CC[C@]43C)[C@@H]12`: the growth in the assay with DU-145 prostate was 81.8%; in the assay with K-562 leukemia it was 53%; in the assay with MALME-3M melanoma, 77.7%; with MDA-MB-231 breast it was 48.1%; in the assay on RXF 393 renal, 77.5%; with SF-268 CNS, 61.2%. Besides, the growth was 76.7% in the assay on SF-295 CNS; 79.3% in the assay with SF-539 CNS; 61.9% with UACC-257 melanoma; 81.2% in the assay on M14 melanoma; 70.1% in the assay on HCT-15 colon; 77.9% in the assay with HT29 colon. Also, the growth was 66.5% with SNB-75 CNS; 64.5% in the assay with SNB-19 CNS; 57.4% in the assay with U251 CNS; 54.9% in the assay with PC-3 prostate; 53.5% with SK-MEL-5 melanoma; 63.7% with UACC-62 melanoma. Besides, the results for the growth in the assay with LOX IMVI melanoma and in the assay on SK-MEL-28 melanoma were 45.2% and 76.5%, respectively.
With `CC1=C(Nc2ccc(N3CCN(C)CC3)cc2)C(=O)c2cncnc2C1=O`, the growth with DU-145 prostate is 81%; with K-562 leukemia, 9.68% (active); in the assay with MALME-3M melanoma it was 131%; with MDA-MB-231 breast, -10.1% (active); in the assay with RXF 393 renal it was 118%; in the assay with SF-268 CNS it was 102%. The growth in the assay on SF-295 CNS was 103%; with SF-539 CNS it was 94.5%; in the assay with UACC-257 melanoma it was 65.6%; in the assay on M14 melanoma, 105%; in the assay on HCT-15 colon it was 94.2%; with HT29 colon, 112%. For the same molecule, the growth in the assay with SNB-75 CNS is 131%; in the assay with SNB-19 CNS it was 97.3%; in the assay with U251 CNS it was 83.6%; in the assay on PC-3 prostate, 21.7%; with SK-MEL-5 melanoma it was 81.5%; in the assay with UACC-62 melanoma, 93.8%. For the same molecule, the results for the growth with LOX IMVI melanoma and with SK-MEL-28 melanoma were -13.6% (active) and 121%, respectively.
For the molecule `Cc1cccc2c1NC(=O)C2(c1ccc(O)cc1)c1ccc(O)cc1`, the growth was 84.6% with DU-145 prostate; 99.9% in the assay with K-562 leukemia; 93.1% in the assay with MALME-3M melanoma; 86.3% in the assay with MDA-MB-231 breast; -11.2% (active) in the assay on RXF 393 renal; 96.7% with SF-268 CNS. Also, the growth with SF-295 CNS is 73.1%; in the assay on SF-539 CNS, 95.2%; with UACC-257 melanoma, 79.4%; with M14 melanoma, 94.4%; in the assay on HCT-15 colon it was 49.3%; in the assay with HT29 colon, 79.2%. In addition, the growth with SNB-75 CNS is 23.1%; with SNB-19 CNS, 102%; in the assay on U251 CNS, 90.1%; in the assay with PC-3 prostate it was 38.9%; in the assay with SK-MEL-5 melanoma, 96.5%; in the assay with UACC-62 melanoma, 83.8%. Moreover, the results for the growth in the assay on LOX IMVI melanoma and in the assay on SK-MEL-28 melanoma were 59.2% and 106%, respectively.
For the molecule `CCOP(=O)(OCC)c1nc(-c2ccccc2)oc1NCc1cccnc1`, the growth in the assay on DU-145 prostate was 107%; in the assay on K-562 leukemia it was 102%; in the assay on MALME-3M melanoma, 100%; in the assay with MDA-MB-231 breast, 108%; in the assay on RXF 393 renal, 110%; in the assay with SF-268 CNS it was 104%. The growth in the assay on SF-295 CNS is 106%; with SF-539 CNS, 96.2%; in the assay with UACC-257 melanoma it was 109%; with M14 melanoma, 111%; in the assay with HCT-15 colon, 107%; with HT29 colon, 111%. The growth with SNB-75 CNS is 92.9%; in the assay on SNB-19 CNS it was 97.5%; in the assay on U251 CNS it was 107%; with PC-3 prostate, 101%; with SK-MEL-5 melanoma, 103%; in the assay with UACC-62 melanoma, 106%. Also, the growth is 103% with LOX IMVI melanoma and 113% in the assay with SK-MEL-28 melanoma.
For `CCCCCCC1(C)NCCO1` (stereo not given), the growth with DU-145 prostate is 111%; in the assay on K-562 leukemia, 104%; in the assay with MALME-3M melanoma it was 105%; in the assay with MDA-MB-231 breast, 104%; with RXF 393 renal, 118%; in the assay with SF-268 CNS, 93.6%. Also, the growth is 102% in the assay on SF-295 CNS; 110% in the assay with SF-539 CNS; 99% with UACC-257 melanoma; 104% with M14 melanoma; 103% with HCT-15 colon; 106% in the assay on HT29 colon. The growth in the assay on SNB-75 CNS is 97%; in the assay with SNB-19 CNS it was 94.9%; in the assay on U251 CNS, 92.4%; with PC-3 prostate, 94%; with SK-MEL-5 melanoma, 112%; with UACC-62 melanoma, 86.7%. In addition, the growth in the assay with LOX IMVI melanoma was 103%; in the assay on SK-MEL-28 melanoma, 110%.
